Screens as filed in PubChem.
Rows were chosen to be rich in hits. Some 4% of all compounds tested hit in one or more screens of this group.
PAX8 reporter – inhibitors of PAX8 transcriptional activity in RMG-I cells. AID 652154. RMG-I TPO-luciferase reporter, SteadyGlo, 24 h. inhibition, % at 12.6 µM. 360,000 compounds, 1.2% hits;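 active means mean replicate inhibition at least 60% with every replicate also reaching 60%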;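 further: luciferase light reporting Pax8 driven TPO promoter activity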
Gli-Sufu block – blocks Gli-Sufu signaling in a luciferase reporter | 340,000 compounds, 0.74% hits | Sufu-KO-LIGHT fibroblasts, Gli luciferase reporter luminescence | AID 588413 | inhibition, % at 5 µM;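 active means inhibition above about 55%, limit read from the data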
Shn3 inh set2 – inhibitors of Schnurri-3 3'UTR reporter in osteoblasts; Clone20 osteoblast Shn3 3'UTR firefly luciferase, 24 h; inhibition, % at 12.5 µM; 360,000 compounds, 0.52% hits; AID 588674;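 active means mean inhibition of at least 75% with every replicate also reaching 75%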
Mdm2 MdmX PPI – disrupts the human Mdm2-MdmX interaction; O15151+Q00987; SaOS-2 split-luciferase Mdm2/MdmX complementation, luminescence; inhibition, % at 8 µM; 330,000 compounds, 3% hits;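 active means inhibition of at least 50% at 8 µM in the primary screen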
Target sequence (O15151 whole entry, looked up): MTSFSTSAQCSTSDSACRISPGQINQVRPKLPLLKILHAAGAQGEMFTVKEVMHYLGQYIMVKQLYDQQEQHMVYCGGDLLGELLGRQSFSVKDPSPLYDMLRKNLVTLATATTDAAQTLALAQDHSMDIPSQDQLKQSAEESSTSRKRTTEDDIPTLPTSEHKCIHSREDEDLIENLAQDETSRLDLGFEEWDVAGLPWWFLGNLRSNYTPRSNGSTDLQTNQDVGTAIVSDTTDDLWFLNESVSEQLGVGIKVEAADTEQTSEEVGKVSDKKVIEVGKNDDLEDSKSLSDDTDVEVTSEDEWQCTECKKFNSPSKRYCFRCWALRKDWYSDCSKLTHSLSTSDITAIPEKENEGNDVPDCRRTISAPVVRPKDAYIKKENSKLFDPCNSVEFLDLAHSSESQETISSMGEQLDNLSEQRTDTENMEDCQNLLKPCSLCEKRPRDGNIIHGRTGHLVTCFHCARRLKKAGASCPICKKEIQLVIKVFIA
Target sequence (Q00987 whole entry, looked up): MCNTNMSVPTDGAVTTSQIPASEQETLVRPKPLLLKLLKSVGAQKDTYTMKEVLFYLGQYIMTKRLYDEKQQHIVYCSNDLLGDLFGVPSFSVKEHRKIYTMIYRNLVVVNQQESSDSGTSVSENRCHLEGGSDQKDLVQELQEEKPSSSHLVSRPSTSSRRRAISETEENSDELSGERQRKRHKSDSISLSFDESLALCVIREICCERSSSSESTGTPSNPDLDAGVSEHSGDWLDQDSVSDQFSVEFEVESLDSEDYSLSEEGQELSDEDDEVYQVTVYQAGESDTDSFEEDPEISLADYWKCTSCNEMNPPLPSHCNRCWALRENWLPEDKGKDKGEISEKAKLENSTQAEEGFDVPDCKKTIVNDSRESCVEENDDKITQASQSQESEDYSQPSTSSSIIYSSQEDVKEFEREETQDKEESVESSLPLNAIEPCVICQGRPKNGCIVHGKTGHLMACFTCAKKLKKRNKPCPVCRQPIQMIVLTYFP
Beta apoptosis – beta cell apoptosis inhibition; INS-1E cytokine-induced death, ATP luminescence, 48 h; percent of positive-control rescue, neutral wells zero; 300,000 compounds, 0.8% hits; protection from apoptosis, % (no concentration beside the values);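 active means Every replicate reaches about 75%, or at least half do and their mean reaches it too, limit read from the data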;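 further: higher means more ATP so stronger rescue from cytokine killing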
CSC inhib – blocks cancer stem cells. cancer stem cell-like cells viability, luminescence. inhibition, % at 7.5 µM. 300,000 compounds, 1.1% hits. AID 2717; in the data active means inhibition above about 75%; tested in HMLE shEcad cells
A number is an active result; – = inactive; · = no result shown.

SMILES | PAX8 reporter | Gli-Sufu block | Shn3 inh set2 | Mdm2 MdmX PPI | Beta apoptosis | CSC inhib
N#C[C@@H]1[C@H](c2ccc(C#Cc3ccccc3F)cc2)[C@@H](CO)N1C(=O)C1CCC1 | – | · | · | · | · | ·
COc1ccc(CCN(C)C(=O)c2cc(-c3ccccc3)nc3ccccc23)cc1OC | – | – | – | – | – | –
Cc1noc(C)c1S(=O)(=O)Nc1ccc2c(c1)C(=O)N([C@@H](C)CO)C[C@@H](C)[C@@H](CN(C)S(=O)(=O)c1ccc(F)cc1)OCCCC[C@@H](C)O2 | – | · | · | · | · | ·
C[C@H](CO)N1C[C@H](C)[C@@H](CN(C)C(=O)CCN(C)C)OCc2ccccc2-c2c(n(C)c3ccccc23)C1=O | 65 | · | · | · | · | ·
Cc1ccccc1Oc1cc(-n2ncc(Cl)c(Cl)c2=O)ncn1 | – | – | 96 | · | 99 | 108
O=C(Nc1ccc(S(=O)(=O)NC2=NCCCCC2)cc1)c1ccc([N+](=O)[O-])s1 | 95 | – | – | – | – | –
OC1(c2cccs2)CN(c2ccc(Cl)cc2)C2=[N+]1CCCC2 (stereo not drawn) | – | – | – | – | – | –
Cc1cc(Nc2nc3ccccc3[nH]c2=O)n(-c2ccccc2)n1 | – | – | – | – | – | –
COC(=O)c1cccc2c1-c1ccccc1/C2=N\NC(N)=O | – | – | – | – | – | –
COc1ccc(C(=O)NC(=S)Nc2ccccc2N2CCCCC2)cc1[N+](=O)[O-] | – | – | – | – | – | 101
O=C(COc1ccc(Cl)cc1)Nc1ccc(C(=O)NCc2cccnc2)cc1 | · | – | – | – | 100.6 | –
CCOc1ccccc1Nc1cc(C)nc2ccccc12 | – | · | 92.0 | · | · | ·
COc1ccc(C(CCNCc2ccccc2)c2ccc(F)cc2)cc1 (stereo not drawn) | – | – | – | – | – | –
Cc1ccnc(N/C=C(/NC(=O)c2ccccc2)C(=O)N/N=C\c2ccc(F)cc2)n1 | · | – | 94 | – | – | –
CCn1c(C)c(C)c2cc(C(=O)Nc3cccc(Cl)c3)ccc21 | · | – | – | – | – | 81
COc1ccc(NC(=O)Nc2ccc3c(c2)CC(=O)N([C@H](C)CO)C[C@H](C)[C@@H](CN(C)C(=O)Nc2ccc(F)cc2)O3)cc1 | – | · | · | · | · | ·
CO[C@@H]1CN(C)C(=O)c2cc(NC(=O)c3ccc(F)cc3)ccc2OC[C@H](C)N(C(=O)c2ccc(F)cc2)C[C@@H]1C | – | · | · | · | · | ·
CCCNCC1C(Oc2ccc(Cl)cc2Cl)C(=O)N1c1cccc(C)c1C (stereo not drawn) | – | – | – | – | – | 81
CCn1c(SCC(=O)Nc2ccc(OC)cc2)nc2nc3c(cc2c1=O)CCCC3 | – | – | – | – | 145.6 | –
COCCSc1nnc(NC(=O)c2ccc([N+](=O)[O-])cc2)s1 | – | – | – | – | – | –
Cc1nn2c(COc3ccc(NC(=O)c4ccccc4Cl)cc3)nnc2c2ccccc12 | – | – | – | – | – | 89.7
Cc1cc2nc(-c3ccc[nH]c3=O)[nH]c2cc1C | – | – | – | – | 78.0 | –
O=C(C[C@H]1CC[C@@H]2[C@H](COC[C@H](O)CN2C(=O)c2ccccc2)O1)Nc1nccs1 | – | · | · | · | · | ·
C=CCc1cccc(/C=N/NC(=O)C(=O)Nc2ccc(C)cc2)c1O | – | – | – | – | · | –
Cc1noc(C)c1S(=O)(=O)Nc1ccc2c(c1)CC(=O)N([C@H](C)CO)C[C@H](C)[C@@H](CN(C)S(=O)(=O)c1ccccc1)O2 | – | · | · | · | · | ·
SMILES | PAX8 reporter | Gli-Sufu block | Shn3 inh set2 | Mdm2 MdmX PPI | Beta apoptosis | CSC inhib
COc1cccc(/C=N/NC(=O)CSc2nnc(C)n2-c2ccccc2)c1O | · | – | – | – | – | 77
CNC[C@H]1OCCCC[C@@H](C)Oc2ccc(NS(=O)(=O)c3ccc(C)cc3)cc2C(=O)N([C@H](C)CO)C[C@H]1C | – | · | · | · | · | ·
Cc1cc(C(=O)Nc2cccc3c2O[C@H](CN(C)Cc2ccc(Oc4ccccc4)cc2)[C@@H](C)CN([C@@H](C)CO)C3=O)n(C)n1 | 67.6 | · | · | · | · | ·
O=C(NNC(=O)C12CC3CC(CC(C3)C1)C2)c1ccccc1F | 81 | – | – | – | – | –
Cc1ccc(NC(=O)/C=C/c2cccc(C(F)(F)F)c2)cc1 | – | – | – | – | – | –
CCCCc1cc(=O)oc2cc(C)cc(OCC(=O)N3CCC(C(=O)O)CC3)c12 | · | – | – | – | – | –
